# In PubChem BioAssay AID651848 (The Scripps Research Institute Molecular Screening Center, 2012):
# Some of the results follow. Active and inactive are the calls of the source. Cut-off read from the data, not from the text of the source: active = IC50 below about 10 µM; inactive = the rest.
# Assay: small-molecule binders of antibody PG9, dose response, biochemical, TR-FRET, HIV-1 gp120 antibody (AID 651848)
# Conditions: TR-FRET PG9 antibody-gp120 binding inhibition
row,Compound,IC50
1,O=C(Oc1ccccc1)Oc1ccc2c(c1)oc(=O)c1ccccc12,25.1 µM (inactive)
2,COc1ccc(-c2c(C)nn3c(N4CCC(C(=O)N5CCCCC5)CC4)cc(C)nc23)cc1OC,> 67 µM (inactive)
3,CC1(C)Cc2ccccc2-c2[nH]c(=S)[nH]c(=O)c21,> 67.1 µM (inactive)
4,S=c1[nH]c2ccccc2c2ccccc12,44.6 µM (inactive)
5,Cc1cccc(Nc2nc3c(S(=O)(=O)c4ccccc4)nnn3c3ccccc23)c1C,> 67 µM (inactive)
6,COC(=O)C1=C(C)N(Cc2ccccc2C(F)(F)F)C(=NCc2ccc(OC)cc2)NC1c1cccc(C(F)(F)F)c1 (configuration not stated),> 67 µM (inactive)
7,O=C(Nc1nnc(-c2ccccc2F)s1)c1ccccc1F,> 67.1 µM (inactive)
